Reference: PubChem BioAssay AID624483 (NMMLSC, 2012)
Hit rate of the full screen: of about 360,000 compounds, about 11,000 (3.1%) were called active. Inconclusive results (about 2%) are left out. The sample holds actives, similar compounds and a random draw of the others, so the mix is not that of the screen. Cut-off read from the data, not from the text of the source: active = fluorescence intensity above about 16000; inconclusive = no clear call, values can overlap the other calls; inactive = below that.

Assay: compound fluorescence in toxin protease inhibitor counterscreen, primary screen, artefact control for toxin protease inhibitor project, biochemical, multiplex microsphere, HTS (AID 624483)
Conditions: compound autofluorescence counterscreen, microsphere flow cytometry; hits give high values

Compound	fluorescence intensity
CCc1nc2oc3ccccc3c(=O)c2c(=O)n1Cc1ccc(OC)cc1	17100 (active)
O=C(COc1ccc2c3c(c(=O)oc2c1)CCC3)NC1CCCCC1	9280 (inactive)
COc1cccc(-c2nc3nc(C)cc(C)n3c2NC2CCCCC2)c1	7480 (inactive)
Brc1cc(Br)c(Oc2cc(Br)c(Br)cc2Br)cc1Br	5260 (inactive)
O=C(Nc1cccc(-c2nnc(-c3ccccc3)o2)c1)C1CCCO1 (stereo unspecified)	8340 (inactive)
FC(F)(F)Oc1ccccc1C(c1nnnn1C1CCCCC1)N1CCN(C/C=C/c2ccccc2)CC1 (stereo unspecified)	4590 (inactive)
CC(C)(C)Nc1c(N)c(=O)oc2ccccc12	17700 (active)
COc1ccc(NC(=S)N2N=CCC2c2ccccc2)cc1 (stereo unspecified)	22400 (active)
O=C(c1ccc2c(c1)N(Cc1ccc(F)cc1)C(=O)CS2)N1CCOCC1	23800 (active)
COc1cccc(-c2ccc3c(c2)N(Cc2ccccc2OC)C(=O)C(C)S3)c1 (stereo unspecified)	4210 (inactive)
Cc1ccc(NC(=O)CSc2nnc(-c3cnccn3)n2Cc2ccco2)cc1C	3350 (inactive)
OC[C@@H]1CN(Cc2cccs2)C[C@H](n2cnc3c(Nc4ccccc4)ncnc32)O1	2850 (inactive)
CCCCc1nc2ccc(F)cc2cc1C	6420 (inactive)
COCCNC(=O)CSc1nc2c(n1-c1ccccc1)CCCC2	3860 (inactive)
Cc1onc(-c2ccccc2)c1-c1nnc(COC(=O)c2ccc(N(C)C)cc2)o1	3380 (inactive)
CCCCn1c(SCC(=O)N2CCOCC2)nc2c1c(=O)n(C)c(=O)n2C	5590 (inactive)
COC(=O)c1sccc1NC(=O)CC1C(=O)NCCN1C(=O)Nc1ccc(F)cc1F (stereo unspecified)	6320 (inactive)
Cc1ccc(-n2c(SCC(=O)Nc3ccc4c(c3)OCO4)nnc2-c2ccccn2)cc1	9860 (inactive)
CCOC(=O)Cn1c2c(c(-c3ccccc3OC)cc1=O)CCCC2	23500 (active)
CNC(=O)c1ccsc1NC(=O)c1ccc(S(=O)(=O)N2CCOCC2)cc1	2470 (inactive)
COc1c(C)cc(C(O)c2ncc(-c3cccc(C(F)(F)F)c3)[nH]2)cc1C (stereo unspecified)	2880 (inactive)
Cc1nn(-c2ccccc2)c(Cl)c1C(=O)Nc1ccccc1	20900 (active)
Cc1cccc2cc(CN(Cc3nnnn3Cc3ccccc3)C3CCCC3)c(=O)[nH]c12	7870 (inactive)

Compound	fluorescence intensity
CCOc1ccc(-n2c(SCC(N)=O)nnc2-c2ccco2)cc1	3680 (inactive)
O=C(Nc1ccc(OCCO)cc1)c1csc([C@H]2C[C@H](O)[C@@H](CO)O2)n1	4100 (inactive)
COc1ccc(C2/C=C\CN(S(=O)(=O)c3cccs3)CC(=O)N2Cc2ccc(F)cc2)cc1 (stereo unspecified)	3100 (inactive)
CN(C)c1nccc(NCc2ccccc2)c1C#N	2510 (inactive)
Cc1cc2ccccn2c1C(=O)c1cccc(S(=O)(=O)N2CCOCC2)c1	4300 (inactive)
CCN(CC)c1nc(-c2ccccc2)cc(C(F)(F)F)c1C#N	2560 (inactive)
O=C(Nc1cccc(OCC(=O)N2CCOCC2)c1)C1CCCCC1	23600 (active)
NC(=O)C1CCN(C(=O)COc2ccc3c4c(c(=O)oc3c2)CCC4)CC1	5000 (inactive)
Brc1ccc(C2=CC(c3ccco3)n3ncnc3N2)cc1 (stereo unspecified)	9350 (inactive)
CCOC(=O)Nc1ccc2c(c1)N(C(=O)CN1CCN3CCCC3C1)c1ccccc1CC2 (stereo unspecified)	18500 (active)
CC(C)C[C@@H](COCc1ccc(Cl)cc1)N1CCN(C(=O)c2ccc(Cl)cc2Cl)CCC1=O	4700 (inactive)
Cc1ccc(S(=O)(=O)N(c2cccc(C)c2)C2CCS(=O)(=O)C2)cc1 (stereo unspecified)	21200 (active)
O=C(NCc1ccccc1Cl)c1csc([C@@H]2O[C@H](CO)[C@@H](O)[C@H]2O)n1	3690 (inactive)
Cn1c(=O)c2c(nc(N/N=C/c3cccs3)n2Cc2ccc(Br)cc2)n(C)c1=O	2410 (inactive)
Cc1ccc(C(=O)OCC(=O)NCc2ccc3c(c2)OCO3)s1	3100 (inactive)
CC(C)(C)c1ccc(CN2C(=O)CN=C(c3ccccc3)c3ccccc32)cc1	16300 (active)
O=C(NCc1cccnc1)C12CC3CC(CC(C3)C1)C2	3100 (inactive)
CCc1cc(=O)oc2cc(C)cc(OCC(=O)N3CCC[C@@H]3C(=O)O)c12	5750 (inactive)
O=C(Nc1ccc(-c2nnc(-c3ccccc3)o2)cc1)C1CCCO1 (stereo unspecified)	23500 (active)
N#Cc1c(N)nc2c(c1N)CC(C(F)(F)F)O2 (stereo unspecified)	4380 (inactive)
COCCn1c(SCC(=O)Nc2cc(Cl)ccc2OC)nc2c(c1=O)SC(C)C2 (stereo unspecified)	4110 (inactive)
COC(=O)c1ccc2nc(-c3ccc(Cl)cc3)c(Cc3cccc(F)c3)n2c1	6340 (inactive)
COc1cc2ccccc2cc1C(=O)Nc1ccc(S(=O)(=O)Nc2cc(C)on2)cc1	18400 (active)

Compound	fluorescence intensity
Cn1c(SCC(=O)c2cccs2)nnc1-c1ccco1	8030 (inactive)
O=C(CN1CCSCC1)N/N=C/c1ccc(F)cc1F	23700 (active)
O=C(COc1ccc(Cl)cc1)Nc1ccc2c(c1)OCO2	3940 (inactive)
CCc1ccc(NC(=O)CSc2nc3ccccc3c(=O)n2CCN2CCOCC2)cc1	23500 (active)
CCCCc1ccc(S(=O)(=O)NC(=O)C2(C)CCN2C(=O)c2ccccc2)cc1 (stereo unspecified)	3420 (inactive)
CCc1nc2ccc(C(=O)N3CCC(O)(Cc4ccccc4)CC3)cn2c1N(C)C(=O)Cc1ccccc1	3520 (inactive)
O=C1NC[C@@H](CCCCN2CCN(CCc3ccc(O)cc3)C(=O)C2=O)N(CC2CCCCC2)C1=O	6050 (inactive)
COc1cccc(Cn2cc(/C=N/NC(=O)c3cc(O)cc(O)c3)c3ccccc32)c1	5960 (inactive)
CCCN1C(=O)C(NC(C)=O)c2cc(OC)ccc21 (stereo unspecified)	2550 (inactive)
Cc1cc(Br)cn2c(Cc3ccccc3C(F)(F)F)c(-c3ccc(Cl)cc3)nc12	5850 (inactive)
O=C(CSc1nnc(-c2cnccn2)n1Cc1ccco1)c1ccc(Cl)c(Cl)c1	9950 (inactive)
O=C(NC1CCCC1)C(c1ccccn1)N(C(=O)c1csnn1)C1CCCC1 (stereo unspecified)	3210 (inactive)
CN(C)c1ccc(C(CC(=O)O)C(=O)O)cc1 (stereo unspecified)	1950 (inactive)
CC(=O)N1CCN(Cc2cc(=O)oc3cc(C)ccc23)CC1	5400 (inactive)
CCOC(=O)c1cc(NC(=O)c2ccc(Cl)cc2)c(=O)oc1-c1ccccc1	5720 (inactive)
O=C(c1ccc(Cl)cc1)c1ccc(OCC(O)CN2CCCCC2)cc1 (stereo unspecified)	4210 (inactive)
CCC(C)(C)c1ccc(Oc2ccc(NC(=O)COC(=O)C3=COCCO3)cc2)cc1	21300 (active)
CCc1nc2c(OCCOc3ccccc3)cccn2c1N(C=O)Cc1ccc(OC)cc1	3280 (inactive)
COc1ccc(Cl)cc1S(=O)(=O)Nc1cccc(C(=O)O)c1	22100 (active)
CC1(C(=O)NS(=O)(=O)c2ccc(Cl)cc2)CCN1C(=O)CC1CCCC1 (stereo unspecified)	3020 (inactive)
COc1ccccc1N(C)S(=O)(=O)c1ccc(C(=O)NC2CCCCCC2)cc1	5030 (inactive)
CS(=O)(=O)N(CC(=O)N1CCOCC1)c1cccc(Cl)c1Cl	4130 (inactive)
Cc1ccc(S(=O)(=O)N(C)CC(=O)OCC(=O)N2CC(=O)Nc3ccccc32)cc1	4160 (inactive)

Compound	fluorescence intensity
c1ccc(C2CNCc3c2ccc2ccccc32)cc1 (stereo unspecified)	10400 (inactive)
N#Cc1ccc(-c2nc3c(Cl)cc(C(F)(F)F)cn3c2Cc2ccccc2C(F)(F)F)cc1	5560 (inactive)
CCC(C(=O)Nc1ncccn1)(C(F)(F)F)C(F)(F)F	3150 (inactive)
Cc1ccc2nc(-c3ccco3)c(Cc3cccc(Cl)c3)n2c1	4970 (inactive)
Cc1ccc(S(=O)(=O)NCc2nc3ccccc3c(=O)n2N)cc1	23000 (active)
COc1ccc(C)c(Cn2c(-c3nonc3N)nc3ccccc32)c1	8560 (inactive)
O=C(CCNC(=O)c1ccc(Cl)cc1)NC1CCCc2ccccc21 (stereo unspecified)	5920 (inactive)
COc1ccc(C(C#N)N2N=C(C)CC2(C)C)cc1 (stereo unspecified)	4130 (inactive)
O=C(CCN1C(=O)c2ccccc2C1=O)C1=NN[C@@H]2C(=O)N(c3ccc(F)cc3)C(=O)[C@H]12	2580 (inactive)
COc1ccc(-n2c(C)cc(C(=O)CSc3nnc(-c4cccs4)o3)c2C)cc1	18900 (active)
CC(=O)Nc1c(-c2ccc(C)cc2)nc2ccc(Cl)cn12	2860 (inactive)
CC1CCc2c(nc3ncnn3c2Nc2ccc(OC(F)(F)F)cc2)C1 (stereo unspecified)	5260 (inactive)
Cc1cccc(C)c1Cn1c(C)c(C(=O)NCc2cccc(Cl)c2)sc1=O	4280 (inactive)
COc1ccc(CCNc2nc(C)cc(C)n2)cc1OC	3430 (inactive)
COc1ccc(OCCCC(=O)Oc2ccc(OC)cc2)cc1	21300 (active)
CC(=O)N1Cc2cc(C(=O)NCc3cccc(F)c3)nc(-c3cccc(C4=CCCC4)c3)c2[C@H]1CCO	5550 (inactive)
Cc1cc(C)n2c(NCc3ccccc3)c(CC(C)C)nc2n1	6800 (inactive)
CCOC(=O)c1ccc(-n2c(CCC(=O)O)ccc2-c2ccccc2)cc1	3600 (inactive)
CCC(=NCCCO)c1c(O)n(-c2ccc(OC)cc2)c(=O)[nH]c1=O	3280 (inactive)
C/C=C/C(=O)Nc1ccc(N2CCN(c3ccc(C(F)(F)F)cn3)CC2)nc1	5380 (inactive)
COc1ccc(CCNC(=O)c2ccc3c(c2)NC(=O)C(N2CCOCC2)S3)cc1OC (stereo unspecified)	3710 (inactive)
c1ccc2c(CSCc3nc4ccccc4[nH]3)cccc2c1	21700 (active)
